Screening data from PubChem BioAssay.
Compounds with a hit are over-represented: about 7.1% of the library has one in this group of screens.
ELG1 genotox: qHTS screen for small molecules that induce genotoxicity in human embryonic kidney (HEK293T) cells expressing luciferase-tagged ELG1; HEK293T ELG1-luciferase reporter, luminescence, 16 h; Potency, µM (titrated, usually from 46 µM), without a hit: at the top dose activity change, positive = activation, usual class: activators; actives 1.3% (n = 330,000); AID 504466, 2011; further: % of control where 0% means no effect; nearly all actives have a fitted effect of over 60% in size
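16 hr compound incubation (37 °C, 5% CO2) of HEK293T cells carrying luciferase-tagged ELG1; luciferase then measured by ONE-Glo luminescence after 30 min at RT.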
p53 reactivator: qHTS assay for re-activators of p53 using a Luc reporter; Potency, µM (titrated, usually from 92.2 µM), inactives show at the top dose activity change, positive = activation, actives largely listed as activators; AID 504706, 2011; H1299 p53-A138V BP100-luciferase reporter, luminescence, 24 h; actives 0.063% (n = 320,000); further: % of control where 0% means no effect; nearly all actives have a fitted effect of over 45% in size
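H1299 (p53-null), stable ts p53-A138V + BP100-Luc; 1000 cells/well, Opti-MEM/10% FBS; cpd 4 pt, 1:5; 24 h, 37 deg C, 5% CO2; detection reagent 10 min RT; luminescence.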
ELG1 repair inh: qHTS screen for small molecules that inhibit ELG1-dependent DNA repair in human embryonic kidney (HEK293T) cells expressing luciferase-tagged ELG1. HEK293T ELG1-luciferase reporter, luminescence, 16 h; DNA damage induced by 5-fluorouridine. Potency, µM (titrated, usually from 46.1 µM), without a hit: at the highest dose activity change, negative = inhibition, actives largely listed as inhibitors. actives 2.3% (n = 330,000); further: on the % scale 0 is the no-effect control and ±100 the full control effect; nearly all actives have a fitted effect of over 55% in size
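DMSO vehicle served as the neutral condition. Each well held 2,000 cells given 5-fluorouridine plus compound; after 16 hr at 37 °C/5% CO2, ONE-Glo was added and luciferase measured 30 min later.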
MCF10A rerep: A quantitative high throughput screen for small molecules that induce DNA re-replication in MCF 10a normal breast cells; MCF 10A DNA re-replication, Hoechst nuclear intensity, 48 h; Potency, µM (series often up to 46.1 µM), for the others: at the highest dose activity, positive = re-replication, usual class: activators; actives 2.9% (n = 350,000); further: % of control where 0% means no effect; nearly all actives have a fitted effect of over 50% in size
AT treatment: qHTS Assay for Identifying a Potential Treatment of Ataxia-Telangiectasia; Potency, µM (highest dose often 57.5 µM), without a hit: at the highest dose activation, actives largely listed as activators; actives 0.19% (n = 320,000); F2112 A-T fibroblasts, KAP-1 phosphorylation AlphaLISA; neocarzinostatin DNA damage 30 min before lysis; further: % of control where 0% means no effect; nearly all actives have a fitted effect of over 45% in size
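hTERT-immortalized A-T patient fibroblasts (F2112), 500 cells/well in OPTI-MEM, 1% FBS, got compounds for 60 min, then NCS for 30 min at 37C. Lysates were then assayed for phospho-KAP-1 by AlphaLISA (anti-pKAP1 donor, anti-KAP1 acceptor beads), 6 hr at 25C.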
SW480 rereplic: A quantitative high throughput screen for small molecules that induce DNA re-replication in SW480 colon adenocarcinoma cells; SW480 DNA re-replication, Hoechst DNA content imaging, 48 h; Potency, µM (titrated, usually from 46.1 µM), for the others: top-dose re-replication activation, actives largely listed as activators; actives 1.8% (n = 340,000); further: % of control where 0% means no effect; nearly all actives have a fitted effect of over 55% in size
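Hoechst fluorescence of nuclei (405 nm excitation, 500-530 nm emission) measured by plate-scanning imager after 48 hr compound exposure at 37 C; re-replication scored as increased number of nuclei with elevated intensity.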
The depositor's hits bear a star; ? = inconclusive; . = not tested or not shown. The call rests on the fitted dose curve; in most records, active means well fitted curve in the direction sought with a large enough effect; inconclusive means small, poorly fitted or top-dose-only effect, or another doubt; inactive means no such curve, though single readings can be large; an effect the other way counts as inactive or inconclusive. Potency means the concentration at half of the fitted maximal effect.

SMILES	ELG1 genotox	p53 reactivator	ELG1 repair inh	MCF10A rerep	AT treatment	SW480 rereplic
COc1cc(/C=C2\CC/C(=C\c3cc(OC)c(OC)c(OC)c3)C2=O)cc(OC)c1OC	0.6%	-8.6%	?	5.8µM*	0.8%	?
CCCc1cc(NCc2ccccn2)n2nc(C)c(-c3ccccc3)c2n1	-12.4%	20.6%	20.6µM*	?	14.4%	3.26µM*
CCOc1ccc(N2CC(C(=O)Nc3ccccc3N3CCCC3)CC2=O)cc1 (stereo unspecified)	-9.6%	-0.8%	-22.0%	14.4%	5.1%	?
COc1ccc2[nH]c(=O)c(CN(Cc3cccnc3)Cc3nnnn3CC3CCCO3)cc2c1 (stereo unspecified)	2.3%	-2.0%	-3.3%	-11.8%	2.2%	-4.0%
COc1cccc(-c2nc3ccccc3s2)c1	2.06µM*	?	?	1.8%	6.5%	-2.8%
O=C(/C=C/c1ccccc1)N1CCN(c2c(Cl)cccc2[N+](=O)[O-])CC1	-3.1%	-9.6%	?	25.9µM*	-5.3%	25.8%
CCCCCOc1ccc(NC(=O)C(=O)NCC2CCCN2CC)cc1 (stereo unspecified)	2.7%	8.2%	21.3%	14.6µM*	1.8%	5.5%
CCC(=O)N1CCc2cc(OC)c(OC)cc2C1COc1ccccc1OC (stereo unspecified)	11.4%	-3.2%	?	14.6%	2.6%	-1.0%
Cc1nn(-c2ccccc2)c(C)c1/C=N/NC(=O)c1cc(-c2cccs2)[nH]n1	-0.8%	27.1%	?	28.8%	-2.4%	0.651µM*
CN(C)c1ccc(NC(=O)/C=C/c2ccccc2Cl)cc1	?	?	?	11.6%	-2.0%	7.2%
OCC[C@@H]1C[C@@H](O)[C@H](O)[C@@]2(CCCc3ccccc3O2)O1	3.2%	.	10.0%	-12.2%	-3.2%	-7.7%
COc1cccc(C(=O)N2CCCC(Nc3ccc(C)c(C)c3)C2)c1 (stereo unspecified)	-3.2%	0.7%	5.4%	5.9%	10.2%	-1.6%
CC(=O)c1ccc(NC(=O)CCNC(=O)c2ccc(Cl)cc2)cc1	14.5%	7.5%	13.0%	-2.7%	0.0%	-22.7%
NC(=O)c1ccccc1NC(=O)c1ccc2ccccc2c1	2.31µM*	.	?	11.4%	7.2%	?
COc1cc(C(C)=O)ccc1OCC(=O)Nc1ccc(Cl)c(S(=O)(=O)N2CCOCC2)c1	-2.2%	-17.3%	?	4.0%	9.2%	?
CN(CC(=O)Nc1ccc(N2CCOCC2)cc1)C(=O)c1cc(S(=O)(=O)N(C)C)ccc1Cl	13.0%	27.2%	?	2.4%	3.8%	15.8%
Cc1ccc(C(=O)Nc2cccnc2)cc1Cl	29.8%	-12.6%	?	?	23.1%	-4.3%
O=C(O)C(SC(C(=O)O)c1ccccc1)c1ccccc1 (stereo unspecified)	.	.	.	-6.8%	.	-7.3%
CC(C)(O)C#Cc1ccc(C(=O)N2CCN(c3ccc([N+](=O)[O-])cc3)CC2)cc1	-5.0%	-6.7%	?	10.1%	-16.5%	-2.7%
CCCN(CCC)C(=O)c1cc(-c2ccc3c(c2)OCO3)nc2ccccc12	-15.4%	-0.5%	18.4µM*	?	.	?
Oc1ccc(Br)cc1-c1n[nH]c(=S)n1Cc1ccccc1	-1.7%	-3.4%	-3.0%	8.6%	-7.4%	11.2%
COc1ccc(C(=O)N2CCN(c3cccc(Cl)c3)CC2)cc1S(=O)(=O)NC1CC1	10.5%	?	26.5%	23.1µM*	3.7%	23.7%
CCc1ccc(S(=O)(=O)/N=C2\C=C(Nc3ccc(O)cc3)C(=O)c3ccccc32)cc1	-28.0%	-16.7%	3.26µM*	3.66µM*	-2.6%	5.8µM*
Cc1ccc(/C=N/N=C/c2ccc(C)s2)s1	3.66µM*	?	?	-3.2%	-0.7%	-2.2%
CCC(CO)Oc1cc(NCc2ccc(C)c(C)c2)c2ncn(C(C)C)c2c1 (stereo unspecified)	-2.3%	-2.5%	-20.5%	14.6µM*	-0.1%	5.17µM*
SMILES	ELG1 genotox	p53 reactivator	ELG1 repair inh	MCF10A rerep	AT treatment	SW480 rereplic
O=C(NC(=S)Nc1ccccc1)c1ccc(Br)o1	?	20.2%	?	5.2%	-0.4%	12.0%
COc1ccc(Cn2nnnc2C(c2ccccc2)N2CCN(C3CCCC3)CC2)cc1 (stereo unspecified)	-5.9%	-6.2%	0.0%	-11.9%	.	-2.4%
COC(=O)c1ccc2nc(NC(=O)C(C)C)sc2c1	?	28.1%	?	-10.8%	0.9%	0.7%
O=S(=O)(Nc1nc2ccccc2nc1NCc1ccco1)c1ccc(F)cc1	-8.8%	1.1%	14.6µM*	1.9%	23.1%	2.8%
COC(=O)c1c(C)oc2ccc(N(C(=O)c3ccncc3)S(=O)(=O)c3ccccc3)cc12	-10.4%	-1.3%	-11.5%	26.5%	5.8%	-3.2%
COC(=O)c1ccc(COc2ccc(C=O)cc2OC)o1	7.7%	3.9%	?	11.3%	7.5%	0.4%
Cc1nn(-c2ccccc2)c(C)c1/C=N/NC(=O)c1cc(C2CC2)[nH]n1	?	-6.6%	-1.4%	-4.4%	-3.7%	0.4%
Cc1nc(NC(=O)CSc2nc3cccnc3n2Cc2ccccc2)sc1C	5.5%	-7.8%	?	23.1µM*	3.2%	13.4%
COc1cc(-c2nnc(SCC(=O)N(C)C3CCS(=O)(=O)C3)o2)cc(OC)c1OC (stereo unspecified)	13.5%	-3.4%	-1.6%	1.5%	5.3%	-7.9%
Cc1ccc(NC(=O)c2cc3c(s2)CCC3)cc1S(=O)(=O)N1CCOCC1	-15.5%	-1.7%	23.1µM*	12.7%	4.0%	12.2%
O=C(c1ccc(Cl)cc1)N1CCOc2ccccc21	2.7%	?	-2.6%	10.2%	6.5%	13.2%
Cc1c(NC(=O)COC(=O)c2cc(-c3ccc(-c4ccccc4)cc3)nc3ccccc23)c(=O)n(-c2ccccc2)n1C	?	?	?	20.6µM*	1.3%	.
NC(=O)N1N=C2/C(=C/c3ccccc3)CCCC2C1c1ccccc1 (stereo unspecified)	-0.8%	0.1%	?	8.2µM*	9.0%	17.5%
CCOC(=O)c1ccc(NS(=O)(=O)c2ccc(SC)cc2)cc1	-2.3%	13.2%	-1.3%	23.1µM*	0.5%	6.3%
Cc1ccc(C(=O)c2cc([N+](=O)[O-])ccc2N2CCOCC2)c(C)c1	0.9%	7.2%	19.8%	0.92µM*	-3.6%	0.13µM*
Cn1ncc([N+](=O)[O-])c1C(=O)Nc1ccc(Cl)cc1	-2.9%	2.1%	-5.9%	?	4.2%	-11.4%
